Screens deposited in PubChem BioAssay by National Center for Advancing Translational Sciences (NCATS).
DRD3 antagonist: blocks the human D3 dopamine receptor; max response, negative = inhibition, %; hit rate 2.5% among 360,000; D3R cells, DiscoveRx beta-arrestin luminescence, antagonist mode; hits give low values; P35462; in the data active means max response below about -50%; inconclusive means no clear call, values can overlap the other calls; further: on the % scale 0 is the no-effect control and ±100 the full control effect
Target sequence (P35462 whole entry, looked up): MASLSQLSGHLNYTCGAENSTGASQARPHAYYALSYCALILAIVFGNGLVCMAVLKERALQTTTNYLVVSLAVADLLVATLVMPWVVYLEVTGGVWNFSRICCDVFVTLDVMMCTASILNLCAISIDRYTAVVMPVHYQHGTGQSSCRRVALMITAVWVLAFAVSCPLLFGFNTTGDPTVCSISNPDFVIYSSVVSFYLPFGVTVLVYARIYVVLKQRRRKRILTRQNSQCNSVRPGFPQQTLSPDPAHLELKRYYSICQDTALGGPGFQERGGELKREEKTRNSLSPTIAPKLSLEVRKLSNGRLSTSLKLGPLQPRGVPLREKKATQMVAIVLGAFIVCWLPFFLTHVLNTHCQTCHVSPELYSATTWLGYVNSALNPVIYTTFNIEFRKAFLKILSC
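Cells plated overnight at 1500 cells/well, then exposed to library compounds with dopamine controls for 90 minutes at 37 degrees C. DiscoveRx reagent added for 30–60 minutes at room temperature; luminescence read, quantitative HTS format.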
DT40 TDP1 CPT: growth inhibition of DT40 Tdp1-/-;hTDP1 cells with camptothecin (screen for TDP1 inhibitors); chicken DT40 Tdp1-/-;hTDP1 cells + 20 nM CPT, ATP luminescence, 48 h; Potency, µM (top dose mostly 46.2 µM), without a hit: at the top dose activity change, negative = growth inhibition, usual class: inhibitors; hit rate 12% among 420,000; AID 686979; further: potency means the concentration at half of the fitted maximal effect; on the % scale 0 is the no-effect control and ±100 the full control effect; nearly all actives have a fitted effect of over 55% in size
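Cell growth measured by CellTiter-Glo luminescence after a minimum 48 h, 37 C compound exposure with 20 nM CPT in Tdp1-knockout DT40 cells stably expressing hTDP1, seeded 400/well; qHTS titration format.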
DRD3 agonist: D3 dopamine receptor (human) agonism; D3R DiscoveRx beta-arrestin cells, luminescence, 90 min; max activation, %; hit rate 0.58% among 410,000; AID 652048; in the data active means max activation above about 30%; further: 0% is about no effect
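Agonist-mode cell screen: cells plated at 1500/well and incubated overnight at 37 °C, then exposed to library compounds for 90 min at 37 °C. Detection reagent was added for 30–60 min at room temperature, and luminescence was read.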
TDP1 cell noCPT: qHTS for Inhibitors of human tyrosyl-DNA phosphodiesterase 1 (TDP1): qHTS in cells in absence of CPT. Potency, µM (highest dose often 46.2 µM), inactives show at the highest dose activity change, negative = growth inhibition, usual class: inhibitors. DT40 Tdp1-/- hTDP1 cells, no CPT, ATP luminescence, 48 h. hit rate 15% among 420,000; further: potency means the concentration at half of the fitted maximal effect; on the % scale 0 is the no-effect control and ±100 the full control effect; nearly all actives have a fitted effect of over 55% in size
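Growth kinetics read by CellTiter-Glo luminescence after ≥48 hr at 37 °C. Cells: DT40 Tdp1-/- stably carrying human TDP1, 400 per well, compound exposure in the absence of CPT (DMSO vehicle).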
ClpP mod: qHTS Assay for Activators of ClpP | Potency, µM (top dose mostly 57.5 µM), for inactives: at the highest dose activity change, negative = active | hit rate 1.9% among 340,000 | AID 651965, 2013 | purified B. subtilis ClpP, FRET peptide cleavage, 20 min; active means well fitted falling curve with a large enough effect; inconclusive means small, poorly fitted or top-dose-only effect; inactive means no such curve, though single readings can be large or run the other way; further: potency means the concentration at half of the fitted maximal effect; the source files actives as falling curves though it sought activators and does not explain the sign; nearly all actives have a fitted effect of over 65% in size
Target sequence (P80244 whole entry, looked up): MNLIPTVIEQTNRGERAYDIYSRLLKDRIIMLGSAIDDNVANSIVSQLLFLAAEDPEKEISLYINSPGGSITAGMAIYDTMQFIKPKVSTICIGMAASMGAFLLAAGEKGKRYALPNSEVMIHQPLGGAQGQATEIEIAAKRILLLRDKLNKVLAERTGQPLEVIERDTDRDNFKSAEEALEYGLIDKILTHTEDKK
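FRET quenching reversal measured ClpP activation: 10 microg/mL B. subtilis ClpP at pH 8 with the FRET-FV decapeptide, read at 430 nm after 320 nm excitation. The 20-min minus 0-min signal was scaled between DMSO/no-enzyme wells and ADEP (5.8 microM final).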
IL1B secr inh: inhibitors of inflammasome signaling (IL-1 beta secretion) | hit rate 4.7% among 360,000 | activity change, % at 57.5 µM | THP-1 LPS/ATP IL-1B secretion, AlphaLISA, 16 h; hits give low values; in the data active means activity change below about -50%; inconclusive means mostly about -30% to -49%; further: on the % scale 0 is the no-effect control and ±100 the full control effect
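Secreted IL-1B measured by AlphaLISA bead assay after 16 h compound exposure of THP-1 cells; compounds (final up to 57.5 uM) added 1 h before LPS (250 ng/mL) and ATP (1.25 mM) stimulation; lower signal means less secretion.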
The depositor's hits bear a star; ? = inconclusive; . = not tested or not shown; [ ] = remark or other dose. The list is not random: actives were taken first. Their share in the collection is about 21%. Unless noted, the call rests on the fitted dose curve; in most records, active means well fitted inhibition curve with a large enough effect; inconclusive means small, poorly fitted or top-dose-only effect; inactive means flat fitted curve, though single readings scatter.

SMILES | DRD3 antagonist | DT40 TDP1 CPT | DRD3 agonist | TDP1 cell noCPT | ClpP mod | IL1B secr inh
COCCNc1nc(NCCOc2ccccc2Cl)c2sc(-c3ccccc3)cc2n1 | 14.7 | 9.2µM* | 58.0* | 13µM* | -26.8% | -59.6*
CC(C)c1ccc(NC(=O)C(C)N(c2ccccc2)S(C)(=O)=O)cc1 (configuration not stated) | . | ? | -8.9 | ? | -2.7% | .
CCCNC(=O)c1ccc2c(c1)N=C(C)c1c(C)ccc(C)c1S2 | . | . | -2.2 | . | -0.7% | .
CCn1ccc2c(OCC(=O)Nc3ccccc3C)cccc2c1=O | . | 14.6µM* | 3.7 | 11.6µM* | 3.9% | .
Cc1ccc(C)c(NC(=O)CN(C)C(=O)c2oc3c(Cl)cccc3c2C)c1 | 22.3 | ? | 9.2 | ? | . | 18.1
CCOC(=O)c1cc(S(=O)(=O)Nc2c(C)cc(C)cc2C)[nH]n1 | . | -11.5% | -7.4 | -27.2% | 1.0% | .
CN(CC(=O)Nc1ccc(F)c(F)c1F)C(=O)CCc1nc2sc3c(c2c(=O)[nH]1)CCCC3 | -13.8 | -0.9% | 5.1 | ? | . | 31.3
O=C(NNC(=O)c1cc(Br)c(Br)s1)c1ccncc1 | -15.1 | -2.6% | -3.8 | -3.7% | ? | -1.5
c1ccc(OCCN2CCOCC2)cc1 | -5.6 | -5.4% | -12.5 | 4.0% | 1.2% | 29.5
CC1CCCN(c2ccc(C(=O)NCc3ccc4c(c3)OCO4)cc2[N+](=O)[O-])C1 (configuration not stated) | -3.0 | ? | -8.9 | ? | -0.2% | 0.0
CN(Cc1ccccc1)C(=O)Cn1nnc(-c2ccccc2)c1COc1ccc2ccccc2c1 | 24.1 | 23.1µM* | 0.4 | 18.4µM* | -9.3% | -6.6
CCOc1ccc(C2C=C(c3ccc(F)cc3)Nc3ncnn32)cc1 (configuration not stated) | -14.7 | -21.2% | 0.4 | ? | -24.8% | -13.2
COc1ccc(C(O)c2ncc(-c3ccc4ccccc4c3)[nH]2)cc1F (configuration not stated) | 9.4 | ? | -5.3 | ? | 4.4% | -3.0
CC1(c2ccccc2)CC(C)(C)N2C(=O)/C(=C3\SC(=S)NC3=O)c3cccc1c32 (configuration not stated) | -7.2 | 23.1µM* | -17.6 | 14.6µM* | 0.8% | 22.2
CCOC(=O)N1CCN(C(=O)CSc2nnc(-c3ccc(C)c(C)c3)o2)CC1 | 17.8 | ? | 4.7 | 14.6µM* | 0.2% | -11.1
COc1ccc(OCCSc2nnc3sc4ccccc4n23)cc1 | 1.6 | ? | -7.5 | ? | -1.9% | -79.2*
CCOc1ccc(NC(=O)/C(C=Nc2ccccc2)=C(\C)O)cc1 | 0.3 | 3.0% | 2.4 | -14.7% | 0.6% | -4.3
CCN1CCN(C(=O)c2cc(S(=O)(=O)N3CCCCC3)ccc2Cl)CC1 | -24.0 | -11.2% | 1.8 | -5.5% | 1.1% | 0.0
COc1cc2oc3cc(C#Cc4ccc(N)cc4)ccc3c(=O)c2cc1OC | 103.1 | 16.4µM* | 57.1* | 16.4µM* | -16.0% | -60.8*
CC(NC(=O)CNC(=S)N(Cc1cccs1)C1CCCC1)c1ccccc1 (configuration not stated) | 8.3 | ? | 2.8 | 16.4µM* | . | -23.8
COc1ccc(N(C(=O)C(C)C)S(=O)(=O)c2ccc3ccccc3c2)cc1 | 12.6 | 14.6µM* | -15.0 | ? | -12.2% | 26.0
Cc1ccc(Cn2c(SCC(=O)N3CC(=O)Nc4ccccc43)nc3ccccc3c2=O)cc1 | -23.2 | ? | -10.1 | ? | 1.6% | 0.0
CN1C(=O)[C@H]2[C@@H](c3ccc(C(F)(F)F)cc3)N[C@]3(CCCN(Cc4ccc(C(F)(F)F)cc4)C3=O)[C@H]2C1=O | -29.6 | 23.1µM* | -7.0 | 18.4µM* | 0.5% | -4.4
CCCNC(=S)N1CCN(c2nc(-c3cccc(OC)c3)cs2)CC1 | 0.0 | ? | 0.2 | ? | 2.2% | -58.6*
COCCNC(=S)N/N=C/c1ccc(OCc2ccc(C(=O)OC)cc2)c(OC)c1 | 2.3 | ? | -5.9 | 23.1µM* | -21.9% | -8.5
COc1ccc(CCNC(=O)COc2ccc(N(C)S(=O)(=O)c3ccc(C)cc3)cc2)cc1 | -2.6 | ? | 1.4 | ? | 1.2% | -7.8
